Source: PubChem BioAssay (EPA / NIEHS)
Activity calls are given as the source filed them. The calls were made as follows: active = hit-call score of the fitted dose curve at least 0.9, where 1 is the maximum; inactive = score below 0.9.

Target: Transcription factor E2F1 (Homo sapiens) (UniProt Q01094)
Experiment: ATG_E2F_CIS: Attagene CIS-FACTORIAL HepG2 Assay for human E2F Transcription Factor 1 (AID 2282935)
Conditions: HepG2 Attagene cis-reporter, E2F reporter RNA transcripts; actives raise or lower the signal
Description: ATG_CIS is a cell-based, multiplexed-readout assay that uses HepG2, a human liver cell line, with measurements taken at 24 hours after chemical dosing in a 24-well plate.ATG_E2F_CIS is one of 52 assay component(s) measured or calculated from the ATG_CIS assay. It is designed to make measurements of mRNA induction, a form of inducible reporter, as detected with fluorescence intensity signals by Reverse transcription polymerase chain reaction (RT-PCR) and Capillary electrophoresis technology.Data from the assay component ATG_E2F_CIS was analyzed into 1 assay endpoint. This assay endpoint, ATG_E2F_CIS, was analyzed with bidirectional fitting relative to DMSO as the negative control and baseline of activity. Using a type of inducible reporter, measures of mRNA for gain or loss-of-signal activity can be used to understand the reporter gene at the transcription factor-level as they relate to the gene E2F1. Furthermore, this assay endpoint can be referred to as a primary readout, because this assay has produced multiple assay endpoints where this one serves a reporter gene function. To generalize the intended target to other relatable targets, this assay endpoint is annotated to the dna binding intended target family, where the subfamily is E2F transcription factor.
Human liver HepG2 cells are transiently transfected with multiple reporter transcription units (MRTUs) in 6-well plates using FuGene 6 reagent (Roche; 3 ml FuGene/1 mg DNA). The MRTU constructs are regulated by a cis-regulating element (promoter). […] A major difference between the CIS and TRANS system is that in CIS activities of endogenous TFs are measured, whereas the TRANS assay evaluates changes in activities of exogenous, chimeric NR-Gal4 proteins. […] At the end of 24 hour incubation, total RNA was isolated using TriZol reagent (Invitrogen). The isolated RNA is then reverse-transcribed using oligo(dT) primer and Mo-MLV reverse transcriptase (Invitrogen) with DNAse I (Ambion) treatment for 30 min. The one-tenth of the produced cDNA was amplified by PCR using Taq DNA polymerase (Invitrogen) and two reporter sequence-specific primers. The PCR products were fluorescently labeled by primer extension with 6-arboxyfluorescein (6-FAM) 5'-labeled reporter sequence-specific primer (2 min at 95 C, 20 s at 68 C and 10 min at 72 C) and these products were digested with 5U of HpaI (New England Biolabs) for 2h at 37 C. The fragments were purified using Qiaquick PCR columns (Qiagen), analyzed on an ABI 3130xL genetic analyzer (Applied Biosystems) with peak positions identified by using a set of X-rhodamine (ROX)-labeled MapMarker1000 molecular weight standards (BioVentures). The raw capillary electrophoresis data was processed using Attagraph software (Attagene).

Transcription factor E2F1 (Homo sapiens), sequence (Q01094 whole entry, looked up): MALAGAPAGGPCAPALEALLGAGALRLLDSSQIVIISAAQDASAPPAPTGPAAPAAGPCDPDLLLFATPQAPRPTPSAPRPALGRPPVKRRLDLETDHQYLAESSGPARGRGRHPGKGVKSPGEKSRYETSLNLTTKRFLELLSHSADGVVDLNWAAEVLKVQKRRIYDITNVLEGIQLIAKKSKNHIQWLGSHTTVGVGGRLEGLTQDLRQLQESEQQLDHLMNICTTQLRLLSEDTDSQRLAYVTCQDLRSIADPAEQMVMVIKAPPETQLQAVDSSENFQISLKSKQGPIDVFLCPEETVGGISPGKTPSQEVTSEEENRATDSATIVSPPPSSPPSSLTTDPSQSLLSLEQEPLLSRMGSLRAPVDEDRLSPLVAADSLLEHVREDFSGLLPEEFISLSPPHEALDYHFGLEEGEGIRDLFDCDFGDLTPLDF

Compound | outcome
CC/C=C\CCCCO | inactive
CCC(=O)OC(C)(C)C1CC=C(C)CC1 (stereo not given) | inactive
CCCCN(CCO)CCO | inactive
CN(C)C(=O)Nc1ccccc1 | inactive
O=C(OCc1ccccc1)c1ccccc1O | inactive
CCOC(=O)CCCCCCCCC(=O)OCC | inactive
CC(=O)OC/C=C(C)/C=C/C=C(C)/C=C/C1=C(C)CCCC1(C)C | inactive
CCCCCCCCCCO[C@@H]1O[C@H](CO)[C@@H](O)[C@H](O)[C@H]1O | inactive
CCNC(=S)NCC | inactive
Nc1cc([N+](=O)[O-])ccc1C(=O)O | inactive
CCCCCCCCCO | inactive
C=CC(C)CCCC(C)(C)O (stereo not given) | inactive
CC(C)Cc1ccccc1 | inactive
[Na+] | inactive
N#CCCNCCC#N | inactive
CCCCCCCCOC(=O)c1ccc(O)cc1 | inactive
NC(N)=NC(N)=NCCc1ccccc1 | inactive
Cc1ccccc1S | inactive
CC(C)(C)c1ccc(S)cc1 | inactive
CC(C)C(=O)OCC=Cc1ccccc1 | inactive

Compound | outcome
COC(=O)c1ccc(C(=O)OC)cc1 | inactive
CCCCCCCOC(C)=O | inactive
Brc1cc(Br)cc(Br)c1 | inactive
CCC(C)(C)C1CCC(OC)CC1 (stereo not given) | inactive
CC(=O)CCC(=O)O | inactive
CC1COC(=O)O1 (stereo not given) | inactive
CC(=O)CC(=O)N(C)C | inactive
CCCCOCCOC(=O)c1ccccc1C(=O)OCCOCCCC | inactive
CCCC(O)C(CC)CO (stereo not given) | inactive
CC12CCC(C1)C(C)(C)C2O (stereo not given) | inactive
NC(=O)NC(N)=O | inactive
CC(C)N(c1ccccc1)C(C)C | inactive
CCC=C(C)C=O | inactive
NC(N)=S | inactive
CC1=CC[C@@H]2C[C@H]1C2(C)C | inactive
c1ccc(OCCOc2ccccc2)cc1 | inactive
CCOc1ccc(NC(C)=O)cc1 | inactive
CC1(C)CC(=O)CC(C)(C)N1 | inactive
CCCCC/C=C\C=C\C(=O)OCC | inactive
CCC(C)(C)C1CCC(=O)CC1 | inactive
